# From article PMC4081100, “A DNA-binding-site landscape and regulatory network analysis for NAC transcription factors in Arabidopsis thaliana”
# Tests used:
# Assay in all cases: universal protein binding microarray (PBM); transcription factors of Arabidopsis thaliana; high values mean tight binding
# GST-ANAC092(1-176) = target: T1, GST-ANAC092(1-176) (Arabidopsis thaliana, UniProt Q9FKA0 1-176); details: protein: recombinant; tags: GST; chain copies: 2; dsDNA, one strand shown
# T1 sequence: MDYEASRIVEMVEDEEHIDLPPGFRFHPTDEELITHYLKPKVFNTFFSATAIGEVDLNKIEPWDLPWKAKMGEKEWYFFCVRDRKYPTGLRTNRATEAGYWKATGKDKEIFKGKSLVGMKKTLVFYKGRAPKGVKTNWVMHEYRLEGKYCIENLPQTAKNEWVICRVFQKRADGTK
# Method in brief: (§1)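 Protein amounts were determined by A280 or anti-GST western blot after glutathione–Sepharose 4B purification of GST-tagged proteins induced in cells, with zinc acetate included for zinc-finger proteins. Duplicate runs at 200 to 500 nM final were done on custom all-10-mer Agilent 4 × 180K arrays made double-stranded by primer extension. The normalised enrichment score (E-score) over gapped and ungapped 8-mers is the measure of binding.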
# GST-NTL6(1-168) = GST-NTL6(1-168) (Arabidopsis thaliana, UniProt Q9SCK6 1-168); details: protein: recombinant; tags: GST; chain copies: 2; dsDNA, one strand shown
# Chain of GST-NTL6(1-168) (Q9SCK6 1-168): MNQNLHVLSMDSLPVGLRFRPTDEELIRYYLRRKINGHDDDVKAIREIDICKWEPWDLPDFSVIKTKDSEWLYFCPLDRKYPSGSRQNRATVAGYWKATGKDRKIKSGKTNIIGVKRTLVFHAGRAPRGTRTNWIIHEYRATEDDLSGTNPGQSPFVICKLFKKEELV
# Method in brief: as §1
# GST-ANAC019 NAC domain = target: T2, GST-ANAC019 NAC domain (Arabidopsis thaliana, UniProt Q9C932 14-162); details: protein: recombinant; tags: GST; chain copies: 2; dsDNA, one strand shown
# T2 sequence: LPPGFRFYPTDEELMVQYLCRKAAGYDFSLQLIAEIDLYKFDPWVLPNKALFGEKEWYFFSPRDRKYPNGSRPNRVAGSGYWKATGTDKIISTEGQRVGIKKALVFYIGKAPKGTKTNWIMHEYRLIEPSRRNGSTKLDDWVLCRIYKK
# Method in brief: as §1
# GST-ANAC055(1-171) = target: T3, GST-ANAC055(1-171) (Arabidopsis thaliana, UniProt Q9LDY8 1-171); details: protein: recombinant; tags: GST; chain copies: 2; dsDNA, one strand shown
# T3 sequence: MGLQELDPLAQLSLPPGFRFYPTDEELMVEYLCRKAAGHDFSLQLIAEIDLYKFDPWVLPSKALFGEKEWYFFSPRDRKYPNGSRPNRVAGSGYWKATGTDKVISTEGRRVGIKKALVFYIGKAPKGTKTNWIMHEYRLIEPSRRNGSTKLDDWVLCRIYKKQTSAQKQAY
# Method in brief: as §1
# GST-ATAF1 NAC domain = target: T4, GST-ATAF1 NAC domain (Arabidopsis thaliana, UniProt Q39013 7-158); details: protein: recombinant; tags: GST; chain copies: 2; dsDNA, one strand shown
# T4 sequence: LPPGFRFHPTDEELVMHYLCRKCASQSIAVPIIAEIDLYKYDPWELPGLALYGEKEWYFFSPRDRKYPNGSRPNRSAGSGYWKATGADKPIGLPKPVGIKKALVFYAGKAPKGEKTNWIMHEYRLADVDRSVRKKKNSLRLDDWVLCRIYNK
# Method in brief: as §1
# [1] = target: T5, GST-ANAC092(1-285) full length (Arabidopsis thaliana, UniProt Q9FKA0 1-285); details: protein: recombinant; tags: GST; chain copies: 2; dsDNA, one strand shown
# T5 sequence: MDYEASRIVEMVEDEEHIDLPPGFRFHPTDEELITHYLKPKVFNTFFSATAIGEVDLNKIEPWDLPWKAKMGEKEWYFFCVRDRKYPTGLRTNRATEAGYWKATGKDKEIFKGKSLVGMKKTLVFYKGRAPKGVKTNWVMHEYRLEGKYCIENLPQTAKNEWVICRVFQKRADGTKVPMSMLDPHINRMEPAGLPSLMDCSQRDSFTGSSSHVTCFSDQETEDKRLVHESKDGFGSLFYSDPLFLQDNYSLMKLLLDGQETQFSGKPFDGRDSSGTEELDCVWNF
# Method in brief: as §1
# GST-NAP(1-166) = target: T6, GST-NAP(1-166) (Arabidopsis thaliana, UniProt O49255 1-166); details: protein: recombinant; tags: GST; chain copies: 2; dsDNA, one strand shown
# T6 sequence: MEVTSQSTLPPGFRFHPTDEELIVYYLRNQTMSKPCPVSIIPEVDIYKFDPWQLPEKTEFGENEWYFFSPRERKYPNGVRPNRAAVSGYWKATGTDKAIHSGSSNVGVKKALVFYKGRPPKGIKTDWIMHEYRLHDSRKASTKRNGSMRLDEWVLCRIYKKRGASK
# Method in brief: as §1
# GST-NST2(1-184) = target: T7, GST-NST2(1-184) (Arabidopsis thaliana, UniProt Q9M274 1-184); details: protein: recombinant; tags: GST; chain copies: 2; dsDNA, one strand shown
# T7 sequence: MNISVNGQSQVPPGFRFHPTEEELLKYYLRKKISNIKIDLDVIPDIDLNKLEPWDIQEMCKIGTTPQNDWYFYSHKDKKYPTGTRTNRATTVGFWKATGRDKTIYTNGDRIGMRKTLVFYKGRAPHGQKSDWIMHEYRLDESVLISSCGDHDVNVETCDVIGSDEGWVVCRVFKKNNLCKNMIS
# Method in brief: as §1
# GST-SND1(1-203) = target: T8, GST-SND1(1-203) (Arabidopsis thaliana, UniProt Q9LPI7 1-203); details: protein: recombinant; tags: GST; chain copies: 2; dsDNA, one strand shown
# T8 sequence: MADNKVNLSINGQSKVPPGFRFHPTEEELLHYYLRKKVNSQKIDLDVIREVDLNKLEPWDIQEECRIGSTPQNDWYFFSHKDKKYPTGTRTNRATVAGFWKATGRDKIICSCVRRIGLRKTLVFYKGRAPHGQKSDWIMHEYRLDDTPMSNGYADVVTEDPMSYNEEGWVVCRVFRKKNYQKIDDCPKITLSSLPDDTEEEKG
# Method in brief: as §1
# GST-VND3 NAC domain = target: T9, GST-VND3 NAC domain (Arabidopsis thaliana, UniProt Q9FH59 12-162); details: protein: recombinant; tags: GST; chain copies: 2; dsDNA, one strand shown
# T9 sequence: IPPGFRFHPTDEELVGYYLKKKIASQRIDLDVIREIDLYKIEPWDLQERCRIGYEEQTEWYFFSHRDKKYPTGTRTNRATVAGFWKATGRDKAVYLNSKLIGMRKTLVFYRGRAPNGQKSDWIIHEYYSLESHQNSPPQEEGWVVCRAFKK
# Method in brief: as §1
# GST-VND7 NAC domain = target: T10, GST-VND7 NAC domain (Arabidopsis thaliana, UniProt Q9C8W9 9-158); details: protein: recombinant; tags: GST; chain copies: 2; dsDNA, one strand shown
# T10 sequence: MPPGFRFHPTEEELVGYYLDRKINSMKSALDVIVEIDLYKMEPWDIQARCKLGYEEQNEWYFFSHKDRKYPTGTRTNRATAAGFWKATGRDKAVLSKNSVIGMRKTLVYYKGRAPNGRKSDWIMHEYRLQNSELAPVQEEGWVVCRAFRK
# Method in brief: as §1
# GST-WRKY1(266-371) = GST-WRKY1(266-371) (Arabidopsis thaliana, UniProt Q9SI37 266-371); details: protein: recombinant; tags: GST; dsDNA, one strand shown
# Chain of GST-WRKY1(266-371) (Q9SI37 266-371): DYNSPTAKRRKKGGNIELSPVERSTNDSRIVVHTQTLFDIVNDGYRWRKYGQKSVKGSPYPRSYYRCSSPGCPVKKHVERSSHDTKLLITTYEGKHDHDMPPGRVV
# Method in brief: as §1
# GST-NTL8 NAC domain = target: T11, GST-NTL8 NAC domain (Arabidopsis thaliana, UniProt Q9XIN7 14-156); details: protein: recombinant; tags: GST; chain copies: 2; dsDNA, one strand shown
# T11 sequence: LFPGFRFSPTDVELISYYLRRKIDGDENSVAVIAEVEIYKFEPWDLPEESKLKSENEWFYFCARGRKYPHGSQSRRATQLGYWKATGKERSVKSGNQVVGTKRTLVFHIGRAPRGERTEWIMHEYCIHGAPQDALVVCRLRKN
# Method in brief: as §1
Sequence,binding signal (GST-ANAC092(1-176)) [E-score],binding signal (GST-NTL6(1-168)) [E-score],binding signal (GST-ANAC019 NAC domain) [E-score],binding signal (GST-ANAC055(1-171)) [E-score],binding signal (GST-ATAF1 NAC domain) [E-score],binding signal [1] [E-score],binding signal (GST-NAP(1-166)) [E-score],binding signal (GST-NST2(1-184)) [E-score],binding signal (GST-SND1(1-203)) [E-score],binding signal (GST-VND3 NAC domain) [E-score],binding signal (GST-VND7 NAC domain) [E-score],binding signal (GST-WRKY1(266-371)) [E-score],binding signal (GST-NTL8 NAC domain) [E-score]
GTAAGTCA,0.109,0.283,0.134,0.228,0.238,0.268,0.0612,0.21,0.234,0.19,0.232,0.429,–
TTACGGAA,0.266,0.151,0.455,0.402,0.404,0.354,0.413,0.199,0.405,0.442,0.391,0.126,0.128
AACGTAAA,0.254,0.0913,0.175,0.241,0.298,0.342,0.24,0.36,0.436,0.252,0.248,0.165,–
CACGCAAG,0.481,0.0685,0.413,0.354,0.268,0.484,0.348,0.358,0.404,0.415,0.367,0.0865,0.155
AATTACGT,0.439,0.142,0.472,0.446,0.435,0.421,0.454,0.352,0.42,0.47,0.46,0.185,0.205
ACTAAGTA,0.177,0.429,0.19,0.216,0.192,0.126,0.125,0.252,0.258,0.279,0.218,0.0999,0.116
GTACGTCA,0.441,0.0743,0.413,0.295,0.366,0.45,0.363,0.244,0.422,0.38,0.373,0.228,0.149
ATGCGTAC,0.362,0.0817,0.191,0.17,0.229,0.414,0.237,0.192,0.292,0.235,0.21,0.0545,–
ACGTCAAA,0.333,0.0817,0.262,0.245,0.176,0.372,0.194,0.261,0.361,0.252,0.25,0.421,–
CTTACTTA,0.205,0.454,0.164,0.137,0.154,0.276,0.111,0.221,0.317,0.209,0.106,0.235,0.208
CACGAAAG,0.407,0.109,0.25,0.216,0.133,0.411,0.17,0.189,0.184,0.191,0.132,0.0838,0.121
AAGTAAGT,0.249,0.412,0.189,0.164,0.199,0.259,0.135,0.181,0.282,0.217,0.135,0.2,0.267
